For 14 sequences, binding signal results are on record in publication PMC11006913.

Test in all cases: PBM; 200 nM protein, PBS
Holding throughout (conditions): dsDNA, one strand shown

Assay [1] has as its target T1, NKX2-4 (Homo sapiens, UniProt Q9H2Z4 175-261, P217L).
T1 sequence: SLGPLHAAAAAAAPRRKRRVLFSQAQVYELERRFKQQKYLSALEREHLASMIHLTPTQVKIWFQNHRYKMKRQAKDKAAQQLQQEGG

Assay [2] concerns the target T2, NKX2-4 (Homo sapiens, UniProt Q9H2Z4 175-261, T231S).
T2 sequence: T1 sequence with L43P, T57S

In assay [3] the target is T3, NKX2-4 (Homo sapiens, UniProt Q9H2Z4 175-261).
T3 sequence: T1 sequence with L43P

For assay [4], the target named is T4, NKX2-6 (Homo sapiens, UniProt A6NCS4 118-204, R150C).
T4 sequence: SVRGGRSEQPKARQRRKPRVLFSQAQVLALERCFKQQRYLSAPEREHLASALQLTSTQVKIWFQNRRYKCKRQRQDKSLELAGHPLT

Assay [5] concerns the target T5, NKX2-6 (Homo sapiens, UniProt A6NCS4 118-204).
T5 sequence: T4 sequence with C33R

Assay [6] concerns the target T6, NKX2-4 (Homo sapiens, UniProt Q9H2Z4 175-261, R246Q).
T6 sequence: T1 sequence with L43P, R72Q

The target of assay [7] is T7, NKX2-6 (Homo sapiens, UniProt A6NCS4 118-204, F151L).
T7 sequence: T4 sequence with C33R, F34L

Substitutions are numbered along the chain they refer to.

In the case of CACGCCGC, the binding signal in assay [1] was 9.39 upbm affinity estimate (log intensity, higher = more binding, comparable within an allelic series); in assay [2], 9.34 upbm affinity estimate (log intensity, higher = more binding, comparable within an allelic series); in assay [3], 9.42 upbm affinity estimate (log intensity, higher = more binding, comparable within an allelic series); in assay [4] it was 9.39 upbm affinity estimate (log intensity, higher = more binding, comparable within an allelic series); in assay [5], 9.52 upbm affinity estimate (log intensity, higher = more binding, comparable within an allelic series); in assay [6] it was 9.48 upbm affinity estimate (log intensity, higher = more binding, comparable within an allelic series). Also, in assay [7], the binding signal is 9.29 upbm affinity estimate (log intensity, higher = more binding, comparable within an allelic series).
CAAGTGCA: the binding signal is 12.1 upbm affinity estimate (log intensity, higher = more binding, comparable within an allelic series) in assay [1]; 12.5 upbm affinity estimate (log intensity, higher = more binding, comparable within an allelic series) in assay [2]; 12 upbm affinity estimate (log intensity, higher = more binding, comparable within an allelic series) in assay [3]; 11.4 upbm affinity estimate (log intensity, higher = more binding, comparable within an allelic series) in assay [4]; 12.7 upbm affinity estimate (log intensity, higher = more binding, comparable within an allelic series) in assay [6].
Regarding ACTCCTCG, the binding signal in assay [1] was 11.6 upbm affinity estimate (log intensity, higher = more binding, comparable within an allelic series); in assay [2] it was 11.8 upbm affinity estimate (log intensity, higher = more binding, comparable within an allelic series); in assay [3], 11.5 upbm affinity estimate (log intensity, higher = more binding, comparable within an allelic series).
CCCACTCA: the binding signal is 12.4 upbm affinity estimate (log intensity, higher = more binding, comparable within an allelic series) in assay [1]; 12.7 upbm affinity estimate (log intensity, higher = more binding, comparable within an allelic series) in assay [2]; 12.2 upbm affinity estimate (log intensity, higher = more binding, comparable within an allelic series) in assay [3]; 11.3 upbm affinity estimate (log intensity, higher = more binding, comparable within an allelic series) in assay [4]; 12.6 upbm affinity estimate (log intensity, higher = more binding, comparable within an allelic series) in assay [6].
Take AGTACTCA: the binding signal in assay [1] was 12.5 upbm affinity estimate (log intensity, higher = more binding, comparable within an allelic series); in assay [2], 12.9 upbm affinity estimate (log intensity, higher = more binding, comparable within an allelic series); in assay [3] it was 12.4 upbm affinity estimate (log intensity, higher = more binding, comparable within an allelic series); in assay [6], 12.9 upbm affinity estimate (log intensity, higher = more binding, comparable within an allelic series).
As for ACCGTTAC, the binding signal in assay [1] was 9.89 upbm affinity estimate (log intensity, higher = more binding, comparable within an allelic series); in assay [2], 9.95 upbm affinity estimate (log intensity, higher = more binding, comparable within an allelic series); in assay [3], 9.88 upbm affinity estimate (log intensity, higher = more binding, comparable within an allelic series); in assay [6], 9.92 upbm affinity estimate (log intensity, higher = more binding, comparable within an allelic series).
As to ATGAGTGG, the binding signal was 12.4 upbm affinity estimate (log intensity, higher = more binding, comparable within an allelic series) in assay [1]; 12.8 upbm affinity estimate (log intensity, higher = more binding, comparable within an allelic series) in assay [2]; 12.3 upbm affinity estimate (log intensity, higher = more binding, comparable within an allelic series) in assay [3]; 12.8 upbm affinity estimate (log intensity, higher = more binding, comparable within an allelic series) in assay [6].
Consider ACGTACTC, for which the binding signal in assay [1] was 11.8 upbm affinity estimate (log intensity, higher = more binding, comparable within an allelic series); in assay [2], 12 upbm affinity estimate (log intensity, higher = more binding, comparable within an allelic series); in assay [3] it was 11.7 upbm affinity estimate (log intensity, higher = more binding, comparable within an allelic series); in assay [6] it was 11.9 upbm affinity estimate (log intensity, higher = more binding, comparable within an allelic series).
As for CAGTGCGC, the binding signal in assay [1] was 9.85 upbm affinity estimate (log intensity, higher = more binding, comparable within an allelic series); in assay [2] it was 9.8 upbm affinity estimate (log intensity, higher = more binding, comparable within an allelic series); in assay [3], 9.86 upbm affinity estimate (log intensity, higher = more binding, comparable within an allelic series); in assay [6] it was 9.79 upbm affinity estimate (log intensity, higher = more binding, comparable within an allelic series).
As to ATGAGTAC, the binding signal in assay [1] is 12.4 upbm affinity estimate (log intensity, higher = more binding, comparable within an allelic series); in assay [2] it was 12.8 upbm affinity estimate (log intensity, higher = more binding, comparable within an allelic series); in assay [3], 12.3 upbm affinity estimate (log intensity, higher = more binding, comparable within an allelic series); in assay [6] it was 12.7 upbm affinity estimate (log intensity, higher = more binding, comparable within an allelic series).
Turning to CCTGCGCG, the binding signal in assay [1] was 9.34 upbm affinity estimate (log intensity, higher = more binding, comparable within an allelic series); in assay [2], 9.28 upbm affinity estimate (log intensity, higher = more binding, comparable within an allelic series); in assay [3], 9.35 upbm affinity estimate (log intensity, higher = more binding, comparable within an allelic series); in assay [6] it was 9.37 upbm affinity estimate (log intensity, higher = more binding, comparable within an allelic series).
For the sequence ACCAACGG, the binding signal in assay [1] was 9.32 upbm affinity estimate (log intensity, higher = more binding, comparable within an allelic series); in assay [2], 9.25 upbm affinity estimate (log intensity, higher = more binding, comparable within an allelic series); in assay [3], 9.28 upbm affinity estimate (log intensity, higher = more binding, comparable within an allelic series); in assay [6], 9.29 upbm affinity estimate (log intensity, higher = more binding, comparable within an allelic series).
For CCCGCAGG, the binding signal in assay [1] was 8.95 upbm affinity estimate (log intensity, higher = more binding, comparable within an allelic series); in assay [2], 8.81 upbm affinity estimate (log intensity, higher = more binding, comparable within an allelic series); in assay [3], 9.01 upbm affinity estimate (log intensity, higher = more binding, comparable within an allelic series); in assay [6], 8.96 upbm affinity estimate (log intensity, higher = more binding, comparable within an allelic series).
Take CGGCGTTA: the binding signal is 9.81 upbm affinity estimate (log intensity, higher = more binding, comparable within an allelic series) in assay [1]; 9.61 upbm affinity estimate (log intensity, higher = more binding, comparable within an allelic series) in assay [2]; 9.82 upbm affinity estimate (log intensity, higher = more binding, comparable within an allelic series) in assay [3]; 9.89 upbm affinity estimate (log intensity, higher = more binding, comparable within an allelic series) in assay [6].
